Values without a mark were called inactive. Activity calls are given as the source filed them. The call rests on the fitted dose curve.
Each compound was assayed against Gonadotropin-releasing hormone receptor (Homo sapiens) (UniProt P30968) (assay: Human gonadotropin-releasing hormone receptor (GnRHR) small molecule agonists, calcium flux assay in GnRHR-HEK293 cells (AID 1920063; further: nearly all actives have a fitted effect of over 35% in size)). Conditions: calcium flux fluorescence, agonist mode; series mostly up to 57.6 µM; activity change: at the top concentration.
Sequence of Gonadotropin-releasing hormone receptor (Homo sapiens) (P30968 whole entry, looked up): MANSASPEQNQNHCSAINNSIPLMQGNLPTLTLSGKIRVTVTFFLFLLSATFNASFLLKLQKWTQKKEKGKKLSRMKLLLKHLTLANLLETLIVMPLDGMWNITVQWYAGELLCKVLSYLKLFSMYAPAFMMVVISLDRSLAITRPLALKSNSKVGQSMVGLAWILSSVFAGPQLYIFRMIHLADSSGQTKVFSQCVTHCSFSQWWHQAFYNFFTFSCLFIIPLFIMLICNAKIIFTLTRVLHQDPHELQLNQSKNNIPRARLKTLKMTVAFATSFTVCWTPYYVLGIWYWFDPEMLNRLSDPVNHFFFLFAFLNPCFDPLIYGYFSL
Text: National Center for Advancing Translational Sciences [NCATS]
Division of Preclinical Innovation [DPI]
U.S. Environmental Protection Agency [EPA]
National Institutes of Environmental Health Sciences [NIEHS]
National Toxicology Program [NTP]
U.S. Food and Drug Administration [FDA]
Gonadotropin-releasing hormone receptor (GnRHR) is a G-protein-coupled receptor (GPCR) and acts (through phospholipase C) to increase intracellular inositol trisphosphate and then release intracellular calcium stores. Cell-based GnRHR-Hek293 calcium influx assay is using HEK293 cells that have been genetically engineered to express the human GnRHR, which activity can be measured by calcium signaling. A compound/drug can activate (agonist) GnRHR that can be monitored by levels of intracellular calcium.
GnRHR-HEK293 cells developed by Codex Corp contain human GnRHR reporter gene, which was stably integrated into HEK 293 cells. The compound activation can be detected by fluorescence intensity via calcium flux assay. This cell line has been used to screen the Tox21 10K compound library to identify GnRHR agonists.
GnRHR-Hek293 cells were dispensed at 1500cells/4uL/well in 1536-well black wall/clear bottom plates using a multidrop dispenser. After the assay plates were incubated at a 37 C/5% CO2 incubator for 18 hours, 4 uL of Calcium Dye Solution was added to each well. The plates were incubated at 37 C for 1 hour. For agonist mode, 23 nL of compounds dissolved in DMSO, positive controls or DMSO only was transferred to the assay plate by a pin tool station. The fluorescence intensity in the plates was measured using FDSS 7000EX kinetic plate reader with a filter set of Ex/Em=480/540 for 3 min at 1 sec intervals. Each test compound was measured at 15 concentrations and in triplicates.
`COC(=O)CC(C)CCC=C(C)C` (stereo not given) was tested, and the “activity change” value was -1.64%. With `CC[N+](C)(CC)CC` the “activity change” value was -0.225%. In the case of `CCC(C)C(C)=O` (stereo not given), the “activity change” value is reported as -1.88%. For `CCC(=O)OCCOc1ccccc1`, the “activity change” value was 1.44%. With `C[C@@H](O)[C@H]1C(=O)N2C(C(=O)O)=C(S[C@@H]3CN[C@H](CNS(N)(=O)=O)C3)[C@H](C)[C@H]12` the “activity change” value was -0.869% [at 26.4 µM, active compounds read high]. For `CN(C)CCOc1ccccc1Cc1ccccc1`, the “activity change” value was 7.7% [at 26.4 µM, active compounds read high]. In the case of `Cc1cccc(Nc2ccccc2)c1`, the “activity change” value is reported as 7%. For `CCCC1C(CC)=CC(CC)=CN1c1ccccc1` (stereo not given), the “activity change” value was -0.0372%. In the case of `CC1(C)C(=O)N(Cl)C(=O)N1Br`, the “activity change” value is reported as -1.38%. For `CN(C)CCN(Cc1ccccc1)c1ccccn1`, the “activity change” value was 9.86% [at 26.4 µM, active compounds read high]. In the case of `O=C(O)[C@@H]1CSCN1`, the “activity change” value is reported as -1.38% [at 26.4 µM, active compounds read high]. With `O=C1Nc2ccc([N+](=O)[O-])cc2C1=O` the “activity change” value was 0.441%. `CCC[C@@H]1C[C@@H](C(=O)N[C@@H]([C@H]2O[C@H](SC)[C@H](O)[C@@H](O)[C@H]2O)[C@@H](C)O)N(C)C1` was tested, and the “activity change” value was -1.13% [at 26.4 µM, active compounds read high]. For `Cc1cc2cc3c(C)cc(=O)oc3c(C)c2o1`, the “activity change” value was -1.83% [at 26.4 µM, active compounds read high]. In the case of `Cc1coc2ccccc2c1=O`, the “activity change” value is reported as -0.609% [at 26.4 µM, active compounds read high]. In the case of `Clc1cccc(C(c2ccc3nc[nH]c3c2)n2ccnc2)c1` (stereo not given), the “activity change” value is reported as 0.146% [at 26.4 µM, active compounds read high]. In the case of `CC(C)CCOC(=O)/C=C/c1ccccc1`, the “activity change” value is reported as 0.0983%. `O=C(c1ccc(O)cc1)c1ccc(O)c(O)c1O` was tested, and the “activity change” value was -2.8%. For `Brc1cc(Br)c(Oc2cc(Br)c(Br)cc2Br)cc1Br`, the “activity change” value was 1.63% [at 26.4 µM, active compounds read high]. In the case of `CCCCCCCC/C=C\CCCCCCCC(=O)OCCO`, the “activity change” value is reported as -1.23%. For `Nc1ccc2ccccc2c1S(=O)(=O)O`, the “activity change” value was -2%. `CCCCN1C(=O)[C@@H]([C@H](O)C2CCCCC2)NC(=O)C12CCN(Cc1ccc(Oc3ccc(C(=O)O)cc3)cc1)CC2` was tested, and the “activity change” value was -1.15%. `O=CO` was tested, and the activity change was 0% [at 5.22 µM, active compounds read high]. In the case of `C[n+]1c2cc(N)ccc2cc2ccc(N)cc21` (tested in a mixture with another compound), the Potency is reported as 16.9 µM (active). With `Nc1c(Cl)cc(Cl)cc1[N+](=O)[O-]` the “activity change” value was -1.23%. `[Ca+2]` was tested, and the “activity change” value was -0.941%. `NC(=O)c1cc[n+](CC2=C(C(=O)[O-])N3C(=O)[C@@H](NC(=O)Cc4cccs4)[C@H]3SC2)cc1` was tested, and the “activity change” value was -0.149% [at 26.4 µM, active compounds read high]. For `O[C@@H](c1cc(C(F)(F)F)nc2c(C(F)(F)F)cccc12)[C@H]1CCCCN1`, the Potency was 16.9 µM (active). With `CC(C)(C)c1cc(CO)cc(C(C)(C)C)c1O` the “activity change” value was -0.147%. For `CC(=O)c1c(C)c([N+](=O)[O-])c(C(C)(C)C)c([N+](=O)[O-])c1C`, the “activity change” value was 0.0678%. `COc1ccc2cc(CCC(C)=O)ccc2c1` was tested, and the “activity change” value was -1.73% [at 26.4 µM, active compounds read high]. With `CC[C@H]1CC[C@H](NCc2cc3c(cc2OC)[C@H]2C[C@H]2C(=O)N3C)[C@H](c2ccccc2)N1` the “activity change” value was -0.899%. `CCCCCCNC(=O)n1cc(F)c(=O)[nH]c1=O` was tested, and the “activity change” value was 0.0807% [at 26.4 µM, active compounds read high]. In the case of `COc1cc(C(C)=O)ccc1OCCCN1CCC(c2noc3cc(F)ccc23)CC1`, the “activity change” value is reported as 3.22% [at 26.4 µM, active compounds read high]. With `CC(C)(C)c1ccc(C(=O)O)cc1` the “activity change” value was -0.0513%. `N[C@@H](CS)C(=O)O` was tested, and the “activity change” value was -0.159%. `C=CC(=O)NC(C)(C)C` was tested, and the “activity change” value was -0.597%. With `CCOc1ccc(NC(=O)CC(C)=O)cc1` the “activity change” value was -0.247%. For `FC(F)(Cl)C(F)(Cl)Cl`, the “activity change” value was 1.09%. In the case of `O=C1NC(=O)C2CC=CCC12` (stereo not given), the “activity change” value is reported as -0.306%.
On the % scale 0 is the no-effect control and ±100 the full control effect; potency means the concentration at half of the fitted maximal effect.
